According to PubChem BioAssay (NCATS):
Several values for one entry are separate records, joined by “and”; a condition that tells them apart may be missing. Identical values can stand only once. Results filed as inconclusive are left out. Activity calls are given as the source filed them. Unless noted, calls come from the whole dose curve; as a rule, active = well fitted curve in the direction sought with a large enough effect; inconclusive = small, poorly fitted or top-dose-only effect, or another doubt; inactive = no such curve, though single readings can be large; an effect the other way counts as inactive or inconclusive.

What was measured:
[1] = Validation screen for small molecules that induce genotoxicity in human embryonic kidney (HEK293T) cells expressing luciferase-tagged ELG1 (AID 493106); note: 0% is about no effect
Summary of the method: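 In this validation screen, increased ELG1-luciferase signal flags compounds causing genetic stress. HEK293T reporter cells are treated 16 hr (37 °C, 5% CO2), developed with ONE-Glo for 30 min at room temperature, and imaged on a CCD-based reader.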

[2] = target: Thyrotropin-releasing hormone receptor (Homo sapiens) (UniProt P34981); assay: qHTS for Small Molecule Agonists and Allosteric Enhancers of Human TRH Receptor: Validation Screen for Agonists (AID 493127;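 active = calcium activation more than 3 SD above the typical response in the agonist read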;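 note: intracellular calcium rise by fluo-8 fluorescence before TRH EC20 addition; 0% is about no effect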); conditions: TRH receptor agonist cell assay; at 2 µM; stronger effect = higher value
Summary of the method: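 Kinetic fluorescence assay of agonist-induced calcium release: overnight-plated TRHR cells, room-temperature fluo-8 loading, baseline then compound addition with per-second reads.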

[3] = Nrf2 qHTS screen for inhibitors: Validation (AID 493153; active = well fitted inhibition curve with a large enough effect in the main read-out, with a control signal flat, not every such curve was filed as active); conditions: Potency: luciferase luminescence; viability change: measured here: cytotoxicity max response
Summary of the method: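 In this counterscreened reporter format, each well gives two signals: CellTiter-Fluor fluorescence for cytotoxicity and ARE-luciferase luminescence for Nrf2 function. A549 ARE_Fluc cells in 5% FBS OPTI-MEM were exposed to compound titrations for 18-24 h.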

[4] = qHTS for Inhibitors of Cell Surface uPA Generation: Validation Assay (AID 493164);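 note: RAW 264.7 macrophage cells exposed to compound for 18 h; 0% is about no effect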
Summary of the method: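 Compounds are titrated over seven points (2.45 nM–38.3 uM final) onto pre-plated RAW 264.7 cells and incubated for 18 h. Retained intracellular ATP, measured with ATP-Lite, indicates blocked lethal factor entry.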

[5] = target: Galactokinase (Homo sapiens) (UniProt P51570); assay: qHTS Validation Assay for Inhibitors of Human Galactokinase (GALK) (AID 493189); note: 0% is about no effect
Summary of the method: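 Compounds were pin-transferred into ATP buffer, then GALK-galactose mix was added (final 5 nM enzyme, 100 uM galactose, 35 uM ATP). After 1 h at room temperature, remaining ATP was measured luminescently.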

[6] = Validation screen for small molecules that induce DNA re-replication in SW480 colon adenocarcinoma cells (AID 504364); note: 0% is about no effect
Summary of the method: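 Hoechst-stained SW480 nuclei, imaged at 405 nm excitation after 48 hr compound exposure, were counted for elevated DNA content as the re-replication signal.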

[7] = target: Peptidyl-prolyl cis-trans isomerase NIMA-interacting 1 (Homo sapiens) (UniProt Q13526); assay: qHTS Validation Assay to Find Inhibitors of Pin1 (AID 504536; active = well fitted inhibition curve with a large enough effect in the polarisation, with a control signal flat, not every such curve was filed as active; the % refers to the polarisation;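 note: 0% = full Pin1 enzyme wells and -100% = no-enzyme wells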)
Summary of the method: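 Fluorescence polarization competition: compounds (titration) displace HiFluor-488-labeled Pin1-1b peptide from Pin1 (0.3 uM final) in pH 7.5 HEPES buffer with DTT, 10 min at room temperature; %Activity normalized to no-enzyme wells, curves fitted.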

[8] = target: Phosphoglycerate kinase, glycosomal (Trypanosoma brucei brucei) (UniProt P07378); assay: qHTS Validation Assay to Find Inhibitors of Phosphoglycerate Kinase (AID 504547);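 note: control wells lack PGK and mark full inhibition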
Summary of the method: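 Compounds are pinned into the substrate/PGK mixture, and GAPDH (100nM final) is added to start the reaction by producing 1,3-BPG. After 60 minutes at room temperature, Kinase-Glo Plus is added and luminescence is measured 10 minutes later.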

[9] = target: phosphoglycerate mutase (Leishmania major) (UniProt Q4Q090); assay: qHTS Validation Assay to Find Inhibitors of Phosphoglycerate Mutase (AID 504548); note: series mostly up to about 58 µM; % is set by controls: 0 for no effect and ±100 for the full control effect
Summary of the method: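 Lm PGAM at 1.25 nM final with substrate in 100 mM TEA pH 7.6, 5 mM MgCl2, 0.01% Tween-20; 45 min at room temperature. Kinase-GloPlus added, 10 min, end-point luminescence read.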

[10] = target: Ubiquitin carboxyl-terminal hydrolase 1 (Homo sapiens) (UniProt O94782); assay: Inhibitors of USP1/UAF1: Pilot qHTS (AID 504865); note: nearly all actives have a fitted effect of over 35% in size; note: potency is the fitted concentration of half-maximal effect
Summary of the method: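 Kinetic fluorescence assay: 1nM USP1/UAF1, 15 min compound preincubation, then 150nM Ub-Rho; 480/540 nm.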

[11] = qHTS for Inhibitors of ATXN expression: Validation of Cytotoxic Assay (AID 588349); note: % is set by controls: 0 for no effect and ±100 for the full control effect
Summary of the method: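 Toxicity of test compounds toward HEK293 cells is scored from cellular ATP content measured by CellTiter Glo. Cells receive titrated doses and incubate 72 hr at 37 degrees C beforehand.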

[12] = target: DNA dC->dU-editing enzyme APOBEC-3G (Homo sapiens) (UniProt Q9HC16); assay: qHTS for inhibitors of Vif-A3G interactions: Validation (AID 588379); note: 0% is about no effect
Summary of the method: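 Yellow fluorescence (Ex 488, Em 500-530) of Vif-coexpressing HeLa A3G-eYFP cells, scanned by Acumen cytometer, reports blocked A3G degradation. Cells plated at 700/well overnight at 37 deg C before compound addition, then a further overnight compound incubation at 37 deg C.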

[13] = target: Estrogen receptor (Homo sapiens) (UniProt P03372); assay: qHTS assay for small molecule agonists of estrogen receptor alpha signaling (AID 588514; calls by dose curve;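 note: 0% = vehicle only and 100% = reference agonist; nearly all actives have a fitted effect of over 70% in size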)
Summary of the method: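 Fluorescence from CCF4 cleavage reports ER-alpha-driven beta-lactamase expression in HEK 293 cells treated 18 hrs at 37 C. Data normalized to 17-beta-estradiol (20 nM) and DMSO, fitted to Hill equation.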

[14] = target: Bile acid receptor (Homo sapiens) (UniProt Q96RI1); assay: qHTS assay for small molecule antagonists of farnesoid X receptor signaling (AID 588526; calls by dose curve; note: % is set by controls: 0 for no effect and ±100 for the full control effect)
Summary of the method: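 Antagonist mode: titrated compounds tested against chenodeoxycholic acid stimulation (normalized to 50 uM CDCA and DMSO) in GeneBLAzer HEK293T cells for 16 h. Beta-lactamase read by CCF4 fluorescence; IC50 from Hill fits.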

[15] = target: Glucocorticoid receptor (Homo sapiens) (UniProt P04150); assay: qHTS assay for small molecule agonists of glucocorticoid receptor signaling (AID 588532; active = well fitted curve in the direction sought with a large enough effect in the signal ratio, with a control signal flat; the % refers to the signal ratio;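 note: 100% = dexamethasone at 0.1 µM and 0% = DMSO only wells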); conditions: HeLa MMTV-bla, beta-lactamase ratio, agonist, 18 h; stronger effect = higher value; percent of dexamethasone control, DMSO zero
Summary of the method: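 Cells were plated and rested 3-5 h at 37 C, compounds were added in titration and incubated 18 h, then CCF4 substrate was loaded for 2 h at RT before reading blue/green fluorescence. EC50 came from Hill-equation fitting.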

[16] = qHTS assay for small molecule antagonists of peroxisome proliferator-activated receptor delta signaling (AID 588535); conditions: HEK293T PPARd-UAS-bla, beta-lactamase FRET ratio, 18 h; 460 nm channel;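 note: cells co-treated with a PPAR-delta agonist as stimulator during compound exposure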
Summary of the method: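 Beta-lactamase reporter read-out (405 nm excitation, 460/530 nm emission) after CCF4 loading for 2 hrs at RT. HEK293T PPAR-delta-UAS-bla cells, 2% charcoal/dextran FBS, compounds for 18 hrs at 37 C. Hill fit gave IC50 and efficacy.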

[17] = target: ATPase family AAA domain-containing protein 5 (Homo sapiens) (UniProt Q96QE3); assay: Validation screen for small molecules that inhibit ELG1-dependent DNA repair in human embryonic kidney (HEK293T) cells expressing luciferase-tagged ELG1 (AID 493107); note: nearly all actives have a fitted effect of over 70% in size; note: potency is the fitted concentration of half-maximal effect
Summary of the method: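 Compounds reducing 5-fluorouridine-driven ELG1-luciferase signal in HEK293T cells were scored; exposure lasted 16 hr at 37 °C with luminescence detected via ONE-Glo.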

[18] = qHTS for Inhibitors of ATXN expression: Validation (AID 588378); note: series mostly up to about 57 µM; % is set by controls: 0 for no effect and ±100 for the full control effect; nearly all actives have a fitted effect of over 75% in size
Summary of the method: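 Validation of ATXN2 expression inhibitors uses a cell-based luciferase fusion reporter in HEK293 cells, with 24 h compound exposure and paired viability (fluorescence) and reporter (luminescence) end-point reads.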

Estrogen receptor (Homo sapiens), sequence (P03372 whole entry, looked up): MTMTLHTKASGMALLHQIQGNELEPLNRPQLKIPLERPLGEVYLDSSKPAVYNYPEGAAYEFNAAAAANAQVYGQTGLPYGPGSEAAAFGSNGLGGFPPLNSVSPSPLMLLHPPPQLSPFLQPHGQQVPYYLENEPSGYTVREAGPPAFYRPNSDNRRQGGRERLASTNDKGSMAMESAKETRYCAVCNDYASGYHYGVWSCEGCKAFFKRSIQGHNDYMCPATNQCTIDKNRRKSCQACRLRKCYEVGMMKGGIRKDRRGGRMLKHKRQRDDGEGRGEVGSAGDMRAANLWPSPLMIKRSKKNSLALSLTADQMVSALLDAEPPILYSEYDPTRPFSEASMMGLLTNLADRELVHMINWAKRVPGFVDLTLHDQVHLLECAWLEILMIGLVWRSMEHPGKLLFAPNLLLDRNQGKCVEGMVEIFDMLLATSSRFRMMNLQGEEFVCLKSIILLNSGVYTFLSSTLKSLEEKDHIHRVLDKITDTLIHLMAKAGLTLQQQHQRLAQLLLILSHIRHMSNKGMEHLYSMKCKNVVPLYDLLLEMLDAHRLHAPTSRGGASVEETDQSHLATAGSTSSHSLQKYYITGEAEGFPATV
ATPase family AAA domain-containing protein 5 (Homo sapiens), sequence (Q96QE3 whole entry, looked up, the tested form may be a part): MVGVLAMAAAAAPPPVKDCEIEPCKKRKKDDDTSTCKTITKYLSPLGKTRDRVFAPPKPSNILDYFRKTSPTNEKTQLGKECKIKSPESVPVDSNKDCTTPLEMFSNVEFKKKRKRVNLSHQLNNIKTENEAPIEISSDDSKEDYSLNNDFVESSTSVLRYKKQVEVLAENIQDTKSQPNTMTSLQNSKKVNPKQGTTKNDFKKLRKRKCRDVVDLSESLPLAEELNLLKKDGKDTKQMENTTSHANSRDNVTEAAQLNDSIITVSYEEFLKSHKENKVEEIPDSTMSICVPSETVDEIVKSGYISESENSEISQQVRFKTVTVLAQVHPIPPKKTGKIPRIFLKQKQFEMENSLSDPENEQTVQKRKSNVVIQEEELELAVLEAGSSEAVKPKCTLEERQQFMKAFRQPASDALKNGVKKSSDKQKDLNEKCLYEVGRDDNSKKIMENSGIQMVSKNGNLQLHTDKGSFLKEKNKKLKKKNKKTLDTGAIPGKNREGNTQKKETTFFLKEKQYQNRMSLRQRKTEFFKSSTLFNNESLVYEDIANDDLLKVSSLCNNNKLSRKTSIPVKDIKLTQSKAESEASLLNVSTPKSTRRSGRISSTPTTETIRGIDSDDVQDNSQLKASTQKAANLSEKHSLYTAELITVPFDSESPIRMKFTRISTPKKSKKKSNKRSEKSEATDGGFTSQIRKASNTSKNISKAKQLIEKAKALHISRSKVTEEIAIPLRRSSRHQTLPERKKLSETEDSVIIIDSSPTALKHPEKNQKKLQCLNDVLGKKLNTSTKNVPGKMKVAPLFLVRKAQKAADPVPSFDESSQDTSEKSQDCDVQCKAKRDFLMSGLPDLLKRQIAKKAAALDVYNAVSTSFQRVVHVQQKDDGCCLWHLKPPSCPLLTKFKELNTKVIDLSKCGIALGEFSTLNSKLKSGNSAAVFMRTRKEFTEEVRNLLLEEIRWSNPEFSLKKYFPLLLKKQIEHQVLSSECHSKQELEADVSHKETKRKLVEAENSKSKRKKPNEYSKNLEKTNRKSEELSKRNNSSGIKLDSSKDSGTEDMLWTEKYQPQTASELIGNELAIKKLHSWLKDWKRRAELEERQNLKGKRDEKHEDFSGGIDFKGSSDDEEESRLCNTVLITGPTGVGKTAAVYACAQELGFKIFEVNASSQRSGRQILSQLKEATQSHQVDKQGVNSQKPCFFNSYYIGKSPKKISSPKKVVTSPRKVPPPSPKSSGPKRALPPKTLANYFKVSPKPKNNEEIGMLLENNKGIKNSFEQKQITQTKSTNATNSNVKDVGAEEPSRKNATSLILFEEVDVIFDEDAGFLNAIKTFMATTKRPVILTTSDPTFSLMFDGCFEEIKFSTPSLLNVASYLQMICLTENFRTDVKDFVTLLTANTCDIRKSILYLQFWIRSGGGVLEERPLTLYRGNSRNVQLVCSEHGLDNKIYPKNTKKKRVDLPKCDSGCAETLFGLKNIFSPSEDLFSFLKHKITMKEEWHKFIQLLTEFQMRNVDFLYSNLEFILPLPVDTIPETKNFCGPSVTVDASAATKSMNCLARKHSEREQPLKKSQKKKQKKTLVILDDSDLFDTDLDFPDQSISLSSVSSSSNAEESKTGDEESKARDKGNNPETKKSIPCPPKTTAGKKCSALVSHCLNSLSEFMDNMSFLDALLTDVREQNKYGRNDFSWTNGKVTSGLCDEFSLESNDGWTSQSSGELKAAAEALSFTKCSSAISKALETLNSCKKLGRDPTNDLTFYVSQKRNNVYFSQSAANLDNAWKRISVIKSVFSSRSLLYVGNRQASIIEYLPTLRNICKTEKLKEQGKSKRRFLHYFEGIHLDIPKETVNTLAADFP
Ubiquitin carboxyl-terminal hydrolase 1 (Homo sapiens), sequence (O94782 whole entry, looked up): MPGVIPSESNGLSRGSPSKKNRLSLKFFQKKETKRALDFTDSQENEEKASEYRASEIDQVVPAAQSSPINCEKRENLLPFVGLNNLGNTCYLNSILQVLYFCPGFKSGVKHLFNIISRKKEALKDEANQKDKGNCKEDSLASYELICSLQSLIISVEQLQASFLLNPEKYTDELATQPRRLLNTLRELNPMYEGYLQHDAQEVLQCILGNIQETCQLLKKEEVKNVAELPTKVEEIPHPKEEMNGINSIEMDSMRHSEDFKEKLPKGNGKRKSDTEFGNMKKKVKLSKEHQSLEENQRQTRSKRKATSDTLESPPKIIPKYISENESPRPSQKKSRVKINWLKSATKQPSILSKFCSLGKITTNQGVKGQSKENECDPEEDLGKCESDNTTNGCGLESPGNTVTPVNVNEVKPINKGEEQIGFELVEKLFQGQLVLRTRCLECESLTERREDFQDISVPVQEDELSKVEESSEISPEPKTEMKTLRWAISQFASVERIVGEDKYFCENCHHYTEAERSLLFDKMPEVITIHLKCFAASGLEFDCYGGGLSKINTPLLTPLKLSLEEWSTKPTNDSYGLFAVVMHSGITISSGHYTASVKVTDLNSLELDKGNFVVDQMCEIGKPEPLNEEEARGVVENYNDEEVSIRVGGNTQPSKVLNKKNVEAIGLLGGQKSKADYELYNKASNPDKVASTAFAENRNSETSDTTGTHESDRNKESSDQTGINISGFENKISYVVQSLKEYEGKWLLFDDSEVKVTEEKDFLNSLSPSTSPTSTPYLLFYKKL
Thyrotropin-releasing hormone receptor (Homo sapiens), sequence (P34981 whole entry, looked up): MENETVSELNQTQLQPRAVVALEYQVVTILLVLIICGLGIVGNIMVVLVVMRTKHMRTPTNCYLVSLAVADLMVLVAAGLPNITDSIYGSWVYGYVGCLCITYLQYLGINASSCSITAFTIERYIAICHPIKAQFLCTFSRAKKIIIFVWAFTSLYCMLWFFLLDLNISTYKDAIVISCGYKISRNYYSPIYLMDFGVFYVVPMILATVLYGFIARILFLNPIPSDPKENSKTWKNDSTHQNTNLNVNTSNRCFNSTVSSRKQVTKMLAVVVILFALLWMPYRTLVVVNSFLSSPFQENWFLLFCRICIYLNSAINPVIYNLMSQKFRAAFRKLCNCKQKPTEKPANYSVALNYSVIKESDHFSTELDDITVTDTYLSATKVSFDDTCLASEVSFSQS
Bile acid receptor (Homo sapiens), sequence (Q96RI1 whole entry, looked up): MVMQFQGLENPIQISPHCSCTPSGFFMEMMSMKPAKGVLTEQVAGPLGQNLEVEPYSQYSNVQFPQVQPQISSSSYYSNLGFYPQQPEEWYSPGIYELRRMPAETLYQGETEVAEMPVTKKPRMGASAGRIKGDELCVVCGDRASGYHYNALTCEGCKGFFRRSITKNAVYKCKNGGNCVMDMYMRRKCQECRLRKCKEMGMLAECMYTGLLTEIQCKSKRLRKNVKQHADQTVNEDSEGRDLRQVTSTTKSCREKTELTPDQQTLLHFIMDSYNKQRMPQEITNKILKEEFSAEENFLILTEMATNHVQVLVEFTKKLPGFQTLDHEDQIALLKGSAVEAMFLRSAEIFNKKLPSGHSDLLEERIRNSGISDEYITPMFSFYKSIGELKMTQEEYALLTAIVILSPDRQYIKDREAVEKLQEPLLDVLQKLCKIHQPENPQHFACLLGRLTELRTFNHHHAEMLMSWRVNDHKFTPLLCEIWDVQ
DNA dC->dU-editing enzyme APOBEC-3G (Homo sapiens), sequence (Q9HC16 whole entry, looked up): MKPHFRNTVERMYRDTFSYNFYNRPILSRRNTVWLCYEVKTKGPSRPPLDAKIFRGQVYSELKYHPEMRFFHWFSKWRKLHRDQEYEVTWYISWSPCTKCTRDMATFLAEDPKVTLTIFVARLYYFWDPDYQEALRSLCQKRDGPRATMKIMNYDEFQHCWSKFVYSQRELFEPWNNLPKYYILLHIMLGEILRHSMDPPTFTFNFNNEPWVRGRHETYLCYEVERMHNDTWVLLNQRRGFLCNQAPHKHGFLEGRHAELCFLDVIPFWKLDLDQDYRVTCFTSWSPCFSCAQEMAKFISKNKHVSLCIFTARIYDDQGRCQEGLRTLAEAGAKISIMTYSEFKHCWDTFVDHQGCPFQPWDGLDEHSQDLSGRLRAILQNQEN
Phosphoglycerate kinase, glycosomal (Trypanosoma brucei brucei), sequence (P07378 whole entry, looked up): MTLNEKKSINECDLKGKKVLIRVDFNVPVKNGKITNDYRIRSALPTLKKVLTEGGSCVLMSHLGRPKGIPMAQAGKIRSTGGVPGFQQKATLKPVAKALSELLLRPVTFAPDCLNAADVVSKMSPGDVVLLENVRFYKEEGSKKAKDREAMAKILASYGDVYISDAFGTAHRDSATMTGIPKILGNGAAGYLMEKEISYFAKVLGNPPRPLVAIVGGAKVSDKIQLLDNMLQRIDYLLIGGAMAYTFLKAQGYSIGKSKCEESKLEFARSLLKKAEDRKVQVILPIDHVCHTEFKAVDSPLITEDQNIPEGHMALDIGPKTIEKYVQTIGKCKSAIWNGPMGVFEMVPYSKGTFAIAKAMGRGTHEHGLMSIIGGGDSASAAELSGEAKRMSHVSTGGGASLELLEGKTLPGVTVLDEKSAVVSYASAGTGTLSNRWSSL

COc1ccc2[nH]cc(CCNC(C)=O)c2c1
14.8% and 21.6% and 4.95%: max response [16]
inactive: Potency [1] | activation [2] -2.38% | Potency [3] | outcome [4] | Potency [5] | Potency [6] | Potency [7] | Potency [8] | outcome [9] | Potency [10] | outcome [11] | outcome [12] | outcome [13] | Potency [14] | activation [15] -4.76% and 1.7% and -3.63%
-12.9%: viability change [3]

CN1CCC(=C2c3ccccc3CC(=O)c3sccc32)CC1
inactive: Potency [1] | Potency [17] | Potency [3] | outcome [4] | Potency [5] | Potency [6] | Potency [7] | Potency [8] | outcome [9] | Potency [10] | outcome [11] | outcome [12]
-3.17%: viability change [3]

CCOC(=O)Nc1ccc(NCc2ccc(F)cc2)nc1N
inactive: Potency [1] | Potency [17] | outcome [4] | Potency [6] | outcome [9] | outcome [11]

C[C@H]1c2cccc(O)c2C(O)=C2C(=O)[C@]3(O)C(O)=C(C(N)=O)C(=O)[C@@H](N(C)C)[C@@H]3[C@@H](O)[C@@H]21
inactive: Potency [1] | Potency [17] | outcome [4] | Potency [7] | Potency [8] | outcome [9] | Potency [10] | outcome [11]

NS(=O)(=O)c1cc2c(cc1Cl)NCNS2(=O)=O
-1.09%: viability change [3]
inactive: Potency [1] | activation [2] 0.938% | Potency [3] | outcome [4] | Potency [5] | Potency [6] | Potency [7] | Potency [8] | outcome [9] | Potency [10] | outcome [11] | Potency [18] | outcome [13] | Potency [14] | activation [15] -0.573%

Clc1ccc(C(c2ccccc2Cl)C(Cl)Cl)cc1 (stereo not given)
inactive: Potency [1] | Potency [17] | activation [2] 1.38% | outcome [4] | Potency [5] | Potency [6] | Potency [7] | Potency [8] | outcome [9] | Potency [10] | outcome [11] | activation [15] -3.98%
-16.9%: max response [16]

NC(CO)C(=O)NNCc1ccc(O)c(O)c1O (stereo not given)
-7.62%: viability change [3]
inactive: Potency [1] | Potency [17] | Potency [3] | outcome [4] | Potency [5] | Potency [6] | Potency [7] | Potency [8] | outcome [9] | Potency [10] | outcome [11]

OCCN(CCO)c1nc(N2CCCCC2)c2nc(N(CCO)CCO)nc(N3CCCCC3)c2n1
active: Potency [17] 0.231 µM | Potency [10] 31.6 µM and 22.4 µM
inactive: Potency [1] | activation [2] 25.4% | outcome [4] | Potency [5] | Potency [6] | Potency [8] | outcome [9] | Potency [18] | outcome [12]

CC(COc1ccccc1)N(CCCl)Cc1ccccc1 (stereo not given)
inactive: Potency [1] | Potency [17] | outcome [4] | Potency [5] | Potency [6] | Potency [7] | Potency [8] | outcome [9] | outcome [11]
